The results in this text go back to PubChem BioAssay (NCI).

Compounds without any hit were thinned out: in the full panel of roughly 83,000, 20% have a hit.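 Cells were grown in 96-well plates and exposed to the test compound at a single concentration for 48 hours; results are reported as percent growth, with values below 10 considered active.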 Unmarked numbers belong to inactive results. Activity calls are given as the source filed them.

Holding throughout (experiment): NCI-60 one-dose screen, 48 h (100 = growth as untreated, 0 = no growth, -100 = all killed)
Common to all, as to conditions: 10 µM unless noted

Assay [1] relates to DU-145 prostate.
In assay [2] the test system is K-562 leukemia.
Assay [3] deals with MALME-3M melanoma.
Assay [4] concerns MDA-MB-231 breast.
The test system of assay [5] is RXF 393 renal.
Assay [6] deals with SF-268 CNS.
Assay [7] relates to SF-295 CNS.
Assay [8] has as its system SF-539 CNS.
Assay [9] relates to UACC-257 melanoma.
In assay [10] the test system is M14 melanoma.

With `CC(C)(C)C(=O)c1c2c(c3ccc4c5ccccc5ccc4n13)C(=O)c1ccccc1C2=O`, the growth in [1] is 95.6%; in assay [2] it was 103%; in [3], 9.73% (active); in assay [4], 85.7%; in assay [5] it was 105%; in [6] it was 101%. For the same compound, the growth in [7] was 99.6%; in assay [8], 87.2%; in [9], 105%; in assay [10], 71.3%.
As to `NCCCCn1c(SCCc2c[nH]c3ccccc23)nnc1-c1ccc2ccccc2n1`, the growth was 42.8% in assay [1]; -35.4% (active) in [2]; -99.4% (active) in assay [3]; -83.7% (active) in [4]; -38.3% (active) in assay [5]; 42.4% in assay [6]. Also, the growth in assay [7] was -83.4% (active); in [8], -99% (active); in assay [9] it was -89.8% (active); in assay [10], -90.1% (active).
For `Cc1ccc(C2CC(c3ccc(S(=O)(=O)NCCNc4nc(N(C)C)nc(N5CCOCC5)n4)cc3)=Nc3c(N)nc(N)nc3N2)cc1` (stereo not given), the growth in assay [1] was 66%; in assay [2], 22.8%; in assay [3], 57.3%; in [4], 31%; in [5], 10.6%; in assay [6] it was 45.2%. The growth was 32.7% in assay [7], 43.8% in assay [8], 72.6% in assay [9] and 44.7% in [10].
With `Cc1cc(C2(c3cc(C)c(OCC(O)CNc4c(C)n(C)n(-c5ccccc5)c4=O)cc3C(C)C)OC(=O)c3ccccc32)c(C(C)C)cc1OCC(O)CNc1c(C)n(C)n(-c2ccccc2)c1=O` (stereo not given), the growth is 50.7% in assay [1]; 4.53% (active) in [2]; 26.3% in assay [3]; -36.5% (active) in assay [4]; 1.98% (active) in [5]; 32.6% in [6]. The growth in assay [7] was 24%; in [8] it was 38.9%; in assay [9] it was 27.5%; in assay [10], 29.2%.
For `Cc1ccc(NC(=O)N/N=C/c2c[nH]c3ccccc23)c(C)c1`, the growth is 12.9% in assay [1]; 10.5% in assay [2]; 52.8% in assay [3]; 21.1% in assay [4]; -12.3% (active) in assay [5]; 11.8% in assay [6]. Further, the growth was 5.78% (active) in [7], -5.67% (active) in assay [8], 46.5% in assay [9] and 12.5% in assay [10].
`Cc1ccc(S(=O)(=O)N(CCn2ccnc2[N+](=O)[O-])CCn2ccnc2[N+](=O)[O-])cc1`: the growth in assay [1] is 106%; in assay [2], 95.7%; in assay [3], 111%; in assay [4] it was 104%; in assay [5], 84.3%; in assay [6], 111%. The growth in [7] is 109%; in assay [8], 97.6%; in assay [9], 108%; in [10], 97.6%.
Regarding `O=C(CSc1nc2ccccc2c(=O)[nH]1)Nc1ccccc1C(=O)O`, the growth in assay [1] was 129%; in assay [2] it was 97.8%; in assay [3], 79.4%; in assay [4], 94.6%; in assay [5] it was 99.4%; in assay [6], 94.1%. Moreover, the growth in assay [7] is 101%; in assay [8] it was 92.7%; in [9], 103%; in assay [10] it was 105%.
For the compound `COC(=O)c1c(C(=O)OC)c2c3ccccc3c3ccccc3n2c1C(=O)C(C)(C)C`, the growth was 95.7% in [1]; 47.1% in assay [2]; 100% in assay [3]; 73.5% in [4]; 82.3% in assay [5]; 89.3% in assay [6]. In addition, the growth in assay [7] is 81.7%; in [8] it was 83.3%; in [9], 94.8%; in [10], 74.3%.
Take `CC(C)CN1C(=O)/C(=C\C(=O)c2cc3ccccc3oc2=O)c2ccccc21`: the growth was 98.3% in assay [1]; 1.97% (active) in assay [2]; 59% in assay [3]; 87.5% in assay [4]; 85.4% in assay [5]; 106% in assay [6]. For the same compound, the growth in [7] is 105%; in assay [8], 102%; in [9] it was 106%; in assay [10] it was 85%.
For `COc1ccc(-c2nc3ccc(-c4nnc(SCc5ccccc5)o4)cc3[nH]2)cc1`, the growth in [1] is 10.2%; in assay [2], 11.2%; in assay [3], -74.9% (active); in assay [4], -67.3% (active); in assay [5], -75.3% (active); in [6], -6.18% (active). Further, the growth in [7] was -75% (active); in assay [8] it was -99.7% (active); in assay [9] it was 21.8%; in [10], 5.59% (active).
With `COc1ccc(-c2nnc3c(/C=C/c4ccc(Br)cc4)nc4ccccc4n23)cc1`, the growth in assay [1] is 53.6%; in assay [2], 10.6%; in assay [3], -39.4% (active); in assay [4], 81.9%; in assay [5], -2.19% (active); in [6], 87.4%. Also, the growth was 87.4% in assay [7], 23.8% in assay [8], 70.9% in assay [9] and -19.8% (active) in assay [10].
As for `COc1cc(/C=C/C(=O)c2cnn(-c3cc(=O)[nH]c4ccc(C)cc34)c2C)cc(OC)c1OC`, the growth in assay [1] was -54.6% (active); in [2], 0.896% (active); in [3] it was -19.5% (active); in assay [4], -2.3% (active); in [5] it was -76.9% (active); in [6], 6.69% (active). Further, the growth was 12.7% in assay [7], -29% (active) in [8], 5.74% (active) in assay [9] and -51.2% (active) in assay [10].
Take `O=C(N/N=C/c1ccoc1)c1[nH]c2ccc(Br)cc2c1-c1ccccc1`: the growth in [1] is -48.3% (active); in assay [2] it was 3.56% (active); in assay [3], -84.7% (active); in [4] it was -85.6% (active); in assay [5], -86.3% (active); in [6], -56.8% (active). Also, the growth in [7] was -97.9% (active); in assay [8] it was -97.6% (active); in assay [9], -78.1% (active); in assay [10], -84.6% (active).
